Results from the supplement of paper PMC12808144.
Values without a mark were called inactive.

test system: NHEM-hTERT; experiment: cell viability relative to DMSO control (fraction of DMSO control); higher = less cytotoxic, active = 0.5 or less; details: 1 µM; 120 h
Outline: (§1)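 Three cell types were screened against 315 approved anti-cancer drugs from TargetMol, acoustically pre-spotted in 384-well plates at 1 µM in duplicate over 120 h: NHEM-hTERT immortalized melanocytes (2500/well), patient-derived Mel-DCC-11 and its resistant subline Mel-DCC-11-R (both 1500/well), all in 40 µl per well. The subline was tested alone and with 8 µM of its selecting drug. Viability, measured by luminescence, was normalised to vehicle controls and averaged across duplicates, with ATPlite 1step as the readout.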

Compound	cell viability
O=[N+]([O-])c1cncn1CCN1CCOCC1 [Nimorazole]	1.14
COC(=O)Nc1nc2ccc(C(=O)c3cccs3)cc2[nH]1 [Nocodazole]	0.63
COc1ccc(C(Cl)=C(c2ccc(OC)cc2)c2ccc(OC)cc2)cc1 [Chlorotrianisene]	0.795
[Cl][Pt+2][Cl] [Cisplatin]	1.04
Nc1ccc(F)cc1NC(=O)c1ccc(CNC(=O)/C=C/c2cccnc2)cc1 [Chidamide]	0.668
CCCCCCCCCCCCCCCC(=O)OC/C=C(C)/C=C/C=C(C)/C=C/C1=C(C)CCCC1(C)C [Retinol palmitate]	0.993
COc1cc2c(N3CCN(C(=O)Nc4ccc(OC(C)C)cc4)CC3)ncnc2cc1OCCCN1CCCCC1 [Tandutinib]	1.15
CN(C)CCCN1c2ccccc2Sc2ccc(Cl)cc21.Cl [Chlorpromazine hydrochloride]	1.06
C#C[C@]1(O)CC[C@H]2[C@@H]3CCc4cc(OC5CCCC5)ccc4[C@H]3CC[C@@]21C [Quinestrol]	0.894
C[C@]12CC[C@@H]3c4ccc(O)cc4C[C@@H](CCCCCCCCCS(=O)CCCC(F)(F)C(F)(F)F)[C@H]3[C@@H]1CC[C@@H]2O (some centres undefined) [Fulvestrant]	0.817

test system: Mel-DCC-11-R; experiment: cell viability relative to DMSO control (fraction of DMSO control); higher = less cytotoxic, active = 0.8 or less; details: 1 µM; 120 h; vemurafenib co-treatment 0 µM
Outline: as §1

Compound	cell viability
COc1cc2c(Nc3ccc(Br)cc3F)ncnc2cc1OCC1CCN(C)CC1 [Vandetanib]	1.29
O=C(c1cc(Cc2n[nH]c(=O)c3ccccc23)ccc1F)N1CCN(C(=O)C2CC2)CC1 [Olaparib]	1.09
O=C1CCC(N2C(=O)c3ccccc3C2=O)C(=O)N1 (centres undefined) [Thalidomide]	0.897
COc1cc2c(Oc3ccc4[nH]c(C)cc4c3F)ncnc2cc1OCCCN1CCCC1 [Cediranib]	0.853
CCCCCCCCCCCCCCCCOP(=O)([O-])OCC[N+](C)(C)C [Miltefosine]	0.843
O=S(=O)([O-])CCS.[Na+] [Mesna]	1.11
O=C(NC(Cc1cc(=O)[nH]c2ccccc12)C(=O)O)c1ccc(Cl)cc1 (centres undefined) [Rebamipide]	0.995
NC(=O)N1CCC(CC(=O)N2CCC([C@H]3c4ncc(Br)cc4CCc4cc(Cl)cc(Br)c43)CC2)CC1 [Lonafarnib]	0.926
O=C(CCCCCCNC(=O)c1cnc(N(c2ccccc2)c2ccccc2)nc1)NO [Rocilinostat]	0.681 (active)
Cc1[nH]c2ccccc2c1CCNCc1ccc(/C=C/C(=O)NO)cc1 [Panobinostat]	0.0716 (active)
N#CC[C@@H](C1CCCC1)n1cc(-c2ncnc3[nH]ccc23)cn1 [S-Ruxolitinib]	1.01
COc1cc([C@H]2Oc3cc([C@H]4Oc5cc(O)cc(O)c5C(=O)[C@@H]4O)ccc3O[C@@H]2CO)ccc1O [Silibinin]	0.799 (active)
CNC(=O)c1ccc(N2C(=S)N(c3ccc(C#N)c(C(F)(F)F)c3)C(=O)C2(C)C)cc1F [Enzalutamide]	0.889
N.N.O=C([O-])C[O-].[Pt+2] [Nedaplatin]	1
C[C@@H]1O[C@@H](OC[C@H]2O[C@@H](Oc3c(-c4ccc(O)c(O)c4)oc4cc(O)cc(O)c4c3=O)[C@H](O)[C@@H](O)[C@@H]2O)[C@H](O)[C@H](O)[C@H]1O [Rutin]	1.01
CNC(=O)c1cc(Oc2ccc(NC(=O)Nc3ccc(Cl)c(C(F)(F)F)c3)cc2)ccn1.Cc1ccc(S(=O)(=O)O)cc1 [Sorafenib tosylate]	1.02
O=[N+]([O-])c1cncn1CCN1CCOCC1 [Nimorazole]	1.02
COc1ccc(C(Cl)=C(c2ccc(OC)cc2)c2ccc(OC)cc2)cc1 [Chlorotrianisene]	0.86
Nc1ccc(F)cc1NC(=O)c1ccc(CNC(=O)/C=C/c2cccnc2)cc1 [Chidamide]	1.34
COc1cc2c(N3CCN(C(=O)Nc4ccc(OC(C)C)cc4)CC3)ncnc2cc1OCCCN1CCCCC1 [Tandutinib]	0.907
CN(C)CCCN1c2ccccc2Sc2ccc(Cl)cc21.Cl [Chlorpromazine hydrochloride]	1.06
C#C[C@]1(O)CC[C@H]2[C@@H]3CCc4cc(OC5CCCC5)ccc4[C@H]3CC[C@@]21C [Quinestrol]	0.953

same assay, conditions: 1 µM; 120 h; vemurafenib co-treatment 8 µM

Compound	cell viability
COc1cc2c(Nc3ccc(Br)cc3F)ncnc2cc1OCC1CCN(C)CC1 [Vandetanib]	1.01
O=C(c1cc(Cc2n[nH]c(=O)c3ccccc23)ccc1F)N1CCN(C(=O)C2CC2)CC1 [Olaparib]	0.92
O=C1CCC(N2C(=O)c3ccccc3C2=O)C(=O)N1 (centres undefined) [Thalidomide]	0.589 (active)
COc1cc2c(Oc3ccc4[nH]c(C)cc4c3F)ncnc2cc1OCCCN1CCCC1 [Cediranib]	0.728 (active)
CCCCCCCCCCCCCCCCOP(=O)([O-])OCC[N+](C)(C)C [Miltefosine]	0.936
O=S(=O)([O-])CCS.[Na+] [Mesna]	1.08
O=C(NC(Cc1cc(=O)[nH]c2ccccc12)C(=O)O)c1ccc(Cl)cc1 (centres undefined) [Rebamipide]	1.24
NC(=O)N1CCC(CC(=O)N2CCC([C@H]3c4ncc(Br)cc4CCc4cc(Cl)cc(Br)c43)CC2)CC1 [Lonafarnib]	0.889
O=C(CCCCCCNC(=O)c1cnc(N(c2ccccc2)c2ccccc2)nc1)NO [Rocilinostat]	0.644 (active)
Cc1[nH]c2ccccc2c1CCNCc1ccc(/C=C/C(=O)NO)cc1 [Panobinostat]	0.0801 (active)
N#CC[C@@H](C1CCCC1)n1cc(-c2ncnc3[nH]ccc23)cn1 [S-Ruxolitinib]	1.28
COc1cc([C@H]2Oc3cc([C@H]4Oc5cc(O)cc(O)c5C(=O)[C@@H]4O)ccc3O[C@@H]2CO)ccc1O [Silibinin]	0.914
CNC(=O)c1ccc(N2C(=S)N(c3ccc(C#N)c(C(F)(F)F)c3)C(=O)C2(C)C)cc1F [Enzalutamide]	1.09
N.N.O=C([O-])C[O-].[Pt+2] [Nedaplatin]	1.18
C[C@@H]1O[C@@H](OC[C@H]2O[C@@H](Oc3c(-c4ccc(O)c(O)c4)oc4cc(O)cc(O)c4c3=O)[C@H](O)[C@@H](O)[C@@H]2O)[C@H](O)[C@H](O)[C@H]1O [Rutin]	0.929
CNC(=O)c1cc(Oc2ccc(NC(=O)Nc3ccc(Cl)c(C(F)(F)F)c3)cc2)ccn1.Cc1ccc(S(=O)(=O)O)cc1 [Sorafenib tosylate]	1.1
O=[N+]([O-])c1cncn1CCN1CCOCC1 [Nimorazole]	1.08
COc1ccc(C(Cl)=C(c2ccc(OC)cc2)c2ccc(OC)cc2)cc1 [Chlorotrianisene]	0.833
Nc1ccc(F)cc1NC(=O)c1ccc(CNC(=O)/C=C/c2cccnc2)cc1 [Chidamide]	1.16
COc1cc2c(N3CCN(C(=O)Nc4ccc(OC(C)C)cc4)CC3)ncnc2cc1OCCCN1CCCCC1 [Tandutinib]	1.04
CN(C)CCCN1c2ccccc2Sc2ccc(Cl)cc21.Cl [Chlorpromazine hydrochloride]	1.11
C#C[C@]1(O)CC[C@H]2[C@@H]3CCc4cc(OC5CCCC5)ccc4[C@H]3CC[C@@]21C [Quinestrol]	1
